Experimental data taken from PubChem BioAssay (Tox21).
Results filed as inconclusive are left out. Values without a mark were called inactive. The source made the active and inactive calls. The call rests on the fitted dose curve; in most records, active means well fitted cell-killing curve with a large enough effect in the repeat runs; inconclusive means weak or mixed curves, or effect the other way; inactive means flat fitted curve, though single readings scatter.

Assay: qHTS RealTime-Glo MT Cell Viability Assay in HEK293 cells - 24 hour (AID 1224886); further: nearly all actives have a fitted effect of over 50% in size; on activity change, negative = cytotoxicity: top concentration of the series differs between compounds
Conditions: RealTime-Glo luminescence; series mostly up to 76.8 µM; activity change, negative = cytotoxicity: at the top concentration
Excerpt: National Center for Advancing Translational Sciences [NCATS]
NIH Chemical Genomics Center [NCGC]
U.S. Environmental Protection Agency [EPA]
National Institutes of Environmental Health Sciences [NIEHS]
National Toxicology Program [NTP]
U.S. Food and Drug Administration [FDA]
Measure of cell viability is critical in the cell-base assay. Analysis of cell viability is necessary for the characterization of cell responses to cytotoxic drugs and environmental stress. A RealTime-Glo MT Cell Viability Assay to monitor cell viability in real time of continues cell culture during 40 hours of compound treatment was used to screen Tox21 10K library compounds in Hek293 cells. The RealTime-Glo MT Cell Viability Assay is a nonlytic, homogeneous, bioluminescent method to measure cell viability in real time using a simple, plate-based method. The assay involves adding NanoLuc luciferase and a cell-permeant prosubstrate to cells in culture. Viable cells reduce the proprietary prosubstrate to generate a substrate for NanoLuc luciferase. This substrate diffuses from cells into the surrounding culture medium, where it is rapidly used by the NanoLuc Enzyme to produce a luminescent signal. The signal correlates with the number of viable cells, making the assay well suited for cytotoxicity studies.
Tox21 Assay Protocol Summary:
The mixture of Hek293 cell suspension and reagents were dispensed at 600cells/6 ul/well in 1536-well tissue culture treated black solid bottom plates using a Multidrop dispenser. After the assay plates were incubated at a 37 C/5% CO2 incubator for 5 hours, 23 nL of compounds dissolved in DMSO, positive and negative controls was transferred to the assay plate by a pintool work station. The plates were incubated at 37 C for 40 hours. The luminescence intensity were measured at 0h, 8h, 16h, 24h, 32h and 40h time points using ViewLux plate reader during compound treatment.
On the % scale 0 is the no-effect control and ±100 the full control effect; potency means the concentration at half of the fitted maximal effect.

| SMILES | activity change, negative = cytotoxicity | Potency |
| --- | --- | --- |
| O=C1Cc2cc(Cl)ccc2N1 | 25.1% [at 35.3 µM] | – |
| C=C1c2cccc(O)c2C(O)=C2C(=O)[C@]3(O)C(O)=C(C(N)=O)C(=O)[C@@H](N(C)C)[C@@H]3[C@@H](O)[C@H]12 | 1.22% [at 35.3 µM] | – |
| CC1(C)O[C@@H]2C[C@H]3[C@@H]4C[C@H](F)C5=CC(=O)C=C[C@]5(C)[C@H]4[C@@H](O)C[C@]3(C)[C@]2(C(=O)CO)O1 | -0.0216% [at 35.3 µM] | – |
| Brc1cc(Br)c(Oc2cc(Br)c(Br)cc2Br)cc1Br | -5.17% [at 35.3 µM] | – |
| CC1=C(Br)C(=O)C(Br)=C/C1=C(/c1ccccc1S(=O)(=O)O)c1cc(Br)c(O)c(Br)c1C | 2.05% [at 35.3 µM] | – |
| CCCCCCC(C)(C)C(=O)O | -2.01% | – |
| Cc1[nH]cnc1CN1CCc2c(c3ccccc3n2C)C1=O | -18.9% [at 35.3 µM] | – |
| Cc1cccc(O)c1N | -11.4% | – |
| C[C@@H](O[C@H]1OCCN(Cc2n[nH]c(=O)[nH]2)[C@H]1c1ccc(F)cc1)c1cc(C(F)(F)F)cc(C(F)(F)F)c1 | – | 16.9 µM (active) |
| CC1(C)S[C@@H]2[C@H](NC(=O)C(c3ccccc3)S(=O)(=O)O)C(=O)N2[C@H]1C(=O)O (stereo not given in full) | 0.0126% [at 35.3 µM] | – |
| CC1(C)[C@@H](OC(=O)CCC(=O)O)CC[C@]2(C)[C@H]3C(=O)C=C4[C@@H]5C[C@@](C)(C(=O)O)CC[C@]5(C)CC[C@@]4(C)[C@]3(C)CC[C@@H]12 | 11.6% [at 35.3 µM] | – |
| C=C/C(C)=C/C/C=C(\C)CCC=C(C)C | -5.19% | – |
| Oc1cccc(Nc2ccccc2)c1 | – | 14.4 µM (active) |
| O=C1c2ccccc2C(=O)C1(O)O | -1.55% | – |
| CC(C)=CCC/C(C)=C/CC/C(C)=C/C(=O)OCC(=O)[C@@]1(O)CC[C@H]2[C@@H]3CCC4=CC(=O)C=C[C@]4(C)[C@H]3[C@@H](O)C[C@@]21C | – | 4.25 µM (active) |
| CCOC(=O)c1ccc(OCCN2C[C@H](O)[C@@H](O)[C@H](O)[C@H]2CO)cc1 | 4.6% [at 35.3 µM] | – |
| NC(=O)c1ccncc1 | 9.69% | – |
| Nc1cccc2c1CN(C1CCC(=O)NC1=O)C2=O (stereo not given) | 1.92% [at 35.3 µM] | – |
| CC(CO)CO | 1.02% | – |
| CCOc1ccccc1O[C@H](c1ccccc1)[C@H]1CNCCO1 | -0.0872% [at 35.3 µM] | – |

| SMILES | activity change, negative = cytotoxicity | Potency |
| --- | --- | --- |
| CCCCCCCCN | -0.866% | – |
| CCOc1ccc(Cc2nccc3cc(OCC)c(OCC)cc23)cc1OCC | – | 7.56 µM (active) |
| O=C1Cc2ccccc2N1c1c(Cl)cccc1Cl | – | 38.9 µM (active) |
| Cc1ccc(Cl)c(Nc2ccccc2C(=O)O)c1Cl | 0.01% [at 35.3 µM] | – |
| COC(=O)c1nc(Cl)c(Cl)nc1N | – | 9.52 µM (active) |
| COc1ccccc1Oc1c(NS(=O)(=O)c2ccc(C(C)(C)C)cc2)nc(-c2ncccn2)nc1OCCO | -3.79% [at 35.3 µM] | – |
| C[C@@H]1CC(=O)NN=C1c1ccc(NN=C(C#N)C#N)cc1 | -27.5% [at 35.3 µM] | – |
| O=C(OCC(O)CO)c1ccccc1Nc1ccnc2cc(Cl)ccc12 (stereo not given) | – | 7.56 µM (active) |
| CC=C(Cl)Cl | 10% | – |
| O=[N+]([O-])c1ccc(O/N=C/c2cc(Br)c(O)c(Br)c2)c([N+](=O)[O-])c1 | – | 48.7 µM (active) |
| COC(=O)C1=C(C)NC(C)=C(C(=O)O[C@@H]2CCCN(Cc3ccccc3)C2)[C@@H]1c1cccc([N+](=O)[O-])c1 | -24.5% [at 35.3 µM] | – |
| O=[N+]([O-])c1ccc(Nc2ccc(Nc3ccccc3)c(S(=O)(=O)O)c2)c([N+](=O)[O-])c1 | 0.802% | – |
| O=C(O)CCc1nc(-c2ccccc2)c(-c2ccccc2)o1 | 8.4% [at 35.3 µM] | – |
| O=C1c2ccccc2C(=O)C1c1nc2ccccc2c(Br)c1O | 3.94% | – |
| CC(=O)Oc1ccc([N+](=O)[O-])cc1CCl | – | 4.36 µM (active) |
| O=C(/C=C/c1ccc(O)c(O)c1)O[C@@H]1C[C@@](OC(=O)/C=C/c2ccc(O)c(O)c2)(C(=O)O)C[C@@H](O)[C@@H]1O | 5.9% [at 35.3 µM] | – |
| FC(F)(F)c1ccccc1Cl | 4.17% | – |
| O=C(Cn1ccnc1[N+](=O)[O-])NCCO | 3.66% [at 35.3 µM] | – |
| N#[N+]c1ccc2c(S(=O)(=O)[O-])cccc2c1O | -21.2% | – |
| CC(CN(C)C)C(C)(O)Cc1ccc(Cl)cc1 (stereo not given) | -1.88% [at 35.3 µM] | – |
